D1 antagonist – Antagonist of Human D 1 Dopamine Receptor: qHTS; D(1A) dopamine receptor (Homo sapiens), P21728; HEK293 TREx D1 cells, calcium flux, dopamine EC80; active compounds read low; activity change, negative = inhibition, % at 10 µM; hit rate 3.2% among 360,000; in the data active = activity change below about -30%; also: % is scaled to controls: 0 for no effect and ±100 for the full control effect
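Tetracycline-induced HEK293 T-REx cells with force-coupled D1 receptor were loaded with a no-wash calcium dye. Compound was added after a 10 s baseline and read kinetically for 180 s; EC80 dopamine was then added and calcium flux followed another 180 s.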
D3 ag – qHTS of D3 Dopamine Receptor Agonist: qHTS; D(3) dopamine receptor (Homo sapiens), P35462; D3R DiscoveRx beta-arrestin cells, luminescence, 90 min; max activation, %; hit rate 0.58% among 410,000; in the data active = max activation above about 30%; also: 0% is about no effect
Target sequence (P35462 whole entry, looked up): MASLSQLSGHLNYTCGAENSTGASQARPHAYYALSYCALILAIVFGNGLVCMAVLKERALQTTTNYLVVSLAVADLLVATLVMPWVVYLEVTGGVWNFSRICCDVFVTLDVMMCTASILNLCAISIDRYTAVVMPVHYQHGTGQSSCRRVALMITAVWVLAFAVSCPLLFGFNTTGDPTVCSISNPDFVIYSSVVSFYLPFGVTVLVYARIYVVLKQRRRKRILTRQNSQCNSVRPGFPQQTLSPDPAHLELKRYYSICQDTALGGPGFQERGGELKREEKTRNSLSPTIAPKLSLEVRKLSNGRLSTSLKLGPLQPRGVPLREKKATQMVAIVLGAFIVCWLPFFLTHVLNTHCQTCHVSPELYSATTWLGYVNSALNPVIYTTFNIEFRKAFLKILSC
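Agonist-mode cell screen: cells plated at 1500/well and incubated overnight at 37 °C, then exposed to library compounds for 90 min at 37 °C. Detection reagent was added for 30–60 min at room temperature, and luminescence was read.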
D1 agonist – Allosteric Agonists of the Human D1 Dopamine Receptor: qHTS; AID 504660, 2011; hit rate 1% among 360,000; activation, % at 2 µM; HEK293 T-REx D1 cells, calcium flux, agonist mode; in the data active = activation above about 30%; also: 0% is about no effect
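Tetracycline-induced HEK293 TREx D1 cells, force-coupled to calcium signalling, were dye-loaded with a no-wash calcium kit. Compound was pin-added after a 10 s baseline. Fluorescence was read kinetically at 1 cycle/s for 180 s, with calcium rises flagged as agonism.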
D3 antag – qHTS of D3 Dopamine Receptor Antagonist: qHTS; AID 652054, 2013; max response, negative = inhibition, %; hit rate 2.5% among 360,000; D3R cells, DiscoveRx beta-arrestin luminescence, antagonist mode; active compounds read low; D(3) dopamine receptor (Homo sapiens), P35462; in the data active = max response below about -50%; inconclusive = no clear call, values can overlap the other calls; also: % is scaled to controls: 0 for no effect and ±100 for the full control effect
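Cells plated overnight at 1500 cells/well, then exposed to library compounds with dopamine controls for 90 minutes at 37 degrees C. DiscoveRx reagent added for 30–60 minutes at room temperature; luminescence read, quantitative HTS format.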
D1 PAM – Potentiators of Human D1 Dopamine Receptor: qHTS. hit rate 0.036% among 360,000. potentiation, % at 10 µM. D(1A) dopamine receptor (Homo sapiens), P21728. HEK293 TREx D1 cells, calcium flux, dopamine EC20 potentiation; in the data active = potentiation above about 30%; also: 0% is about no effect
Numbers without * were called inactive; ? = inconclusive; · = no result given. An excerpt weighted towards active compounds, which were near 6.1% of everything screened.

SMILES	D1 antagonist	D3 ag	D1 agonist	D3 antag	D1 PAM
OC(COc1ccccc1)CN1CCCC1 (centres undefined)	-2	-11	2	-6	2
Cc1cc(CN2CCN(c3ccccc3F)CC2)cs1	-58*	0	0	·	-8
COc1ccc2sc(-c3ccc(SC)cc3)c(C#CCO)c2c1	·	62*	·	112	·
O=C(CCN1CCCCCC1)Nc1cccc(F)c1	-2	-12	3	?	-7
CCN1CCN(c2ccc(NC(=O)CCc3c(C)nc4c(-c5ccccc5)c(C)nn4c3C)cc2)CC1	-84*	-11	4	6	-10
CCOC(=O)C1(C)CCCCCN1C(=O)c1ccc(N(C)C)cc1 (centres undefined)	·	7	·	14	·
C/C(=N\Nc1ccc([N+](=O)[O-])cc1)c1ccc(O)cc1	-27	-8	37*	-27	-14
Cc1ccc(NC(=O)C(=O)NCc2ccco2)cc1	-31*	-2	-3	·	-2
O=C(CNC(=O)C1CCCCC1)NNC(=O)c1ccccc1Br	-35*	-17	2	-15	-8
Clc1ccc(CSc2nnc(-c3ccccn3)n2Cc2cccs2)cc1Cl	·	4	·	9	·
CSc1ccc(/C=C/C(=O)c2ccc(NC(C)=O)cc2)cc1	-6	-19	7	-11	-4
Cc1ccccc1C(=O)NNC(=O)c1cccn1C	-24	1	0	0	-3
N#CCC(=O)N1CC2(CC(c3cccc(NC(=O)COc4ccc(Cl)cc4)c3)=NO2)C[C@@H]1C(N)=O (some centres undefined)	-41*	1	2	-18	1
Clc1nc(-c2n[nH]nc2Cl)n[nH]1	-31*	5	0	-19	-6
O=C(CCn1c(=O)c2cccn2c2ccccc21)Nc1ccc(F)cc1	33	-20	1	-65*	1
c1cncc(CNc2ncnc3sc4c(c23)CCC4)c1	-43*	14	4	-1	-1
Cn1cnc(S(=O)(=O)N2CCN(c3ccc(Cl)cc3)CC2)c1	-30	3	16	-14	-4
N#Cc1ccccc1S(=O)(=O)N1CCN(C(=O)[C@H](Cc2ccccc2)NC(=O)c2ccco2)CC1	-34*	4	0	?	-10
Cc1cnc(C=O)c2cccc([N+](=O)[O-])c12	·	-9	·	-77*	·
CC1(C)C(=S)N(Cc2ccccc2)c2ccccc21	2	-6	3	-1	-6
O=C(Cn1ncc(Cl)c(Cl)c1=O)c1ccc(Cl)cc1	-25	-7	1	-55*	-7
O=C(CC1CCCCC1)OCn1nnc2ccccc2c1=O	-16	-3	2	-10	-1
O=C1NCN(C2CCCCC2)CN1	·	9	·	4	·
Cc1ccc(C2/C(=C(\O)c3c(C)nc4c(C)cccn34)C(=O)C(=O)N2CCN(C)C)o1 (centres undefined)	·	2	·	0	·
COc1ccc(NC(=O)CSc2ncccc2C(=O)OC(C)C)cc1OC	-37*	14	26	41	-8
SMILES	D1 antagonist	D3 ag	D1 agonist	D3 antag	D1 PAM
Cc1ccc(S(=O)(=O)NNC(=O)C2CCN(Cc3ccccc3)CC2)cc1	7	-10	1	-63*	-2
CC(C)C[C@H](NC(=O)c1nc[nH]c1C(=O)NCc1ccc(CNC(=O)OC(C)(C)C)cc1)C(=O)OCc1ccccc1	-4	12	13	40	-4
O=c1oc2ccccc2c(Nc2cccc3ccccc23)c1[N+](=O)[O-]	5	-2	1	-63*	-8
Cc1cccc(-c2nnc(SCC#N)n2C)c1	-1	5	1	28	9
CCOCCCNC(=O)c1cn(CC)c2ccc(S(=O)(=O)N3CCCC3)cc2c1=O	2	-4	0	-15	-4
CCOC(=O)c1c(NC(=O)CCCOc2ccc(Cl)cc2)sc2c1CCC2	7	-11	2	·	-1
